According to the supplement of paper PMC11732987, “Enantioselective OTUD7B fragment discovery through chemoproteomics screening and high-throughput optimisation” (Communications Chemistry, 2025):

Columns and labels:
Assay in all cases: log2 ratio of Biotin-Ahx-Ub-VS probe labelling (fragment/DMSO); higher = less target engagement (more negative = stronger competition), active = hit call of the paper (q ≤ 0.05, log2 ratio ≤ -1)
Conditions in all cases: compound concentration: 200 uM; treatment time: 3 h
USP42 = molecular target: T1, USP42 (UniProt Q9H9J4)
T1 sequence (whole entry): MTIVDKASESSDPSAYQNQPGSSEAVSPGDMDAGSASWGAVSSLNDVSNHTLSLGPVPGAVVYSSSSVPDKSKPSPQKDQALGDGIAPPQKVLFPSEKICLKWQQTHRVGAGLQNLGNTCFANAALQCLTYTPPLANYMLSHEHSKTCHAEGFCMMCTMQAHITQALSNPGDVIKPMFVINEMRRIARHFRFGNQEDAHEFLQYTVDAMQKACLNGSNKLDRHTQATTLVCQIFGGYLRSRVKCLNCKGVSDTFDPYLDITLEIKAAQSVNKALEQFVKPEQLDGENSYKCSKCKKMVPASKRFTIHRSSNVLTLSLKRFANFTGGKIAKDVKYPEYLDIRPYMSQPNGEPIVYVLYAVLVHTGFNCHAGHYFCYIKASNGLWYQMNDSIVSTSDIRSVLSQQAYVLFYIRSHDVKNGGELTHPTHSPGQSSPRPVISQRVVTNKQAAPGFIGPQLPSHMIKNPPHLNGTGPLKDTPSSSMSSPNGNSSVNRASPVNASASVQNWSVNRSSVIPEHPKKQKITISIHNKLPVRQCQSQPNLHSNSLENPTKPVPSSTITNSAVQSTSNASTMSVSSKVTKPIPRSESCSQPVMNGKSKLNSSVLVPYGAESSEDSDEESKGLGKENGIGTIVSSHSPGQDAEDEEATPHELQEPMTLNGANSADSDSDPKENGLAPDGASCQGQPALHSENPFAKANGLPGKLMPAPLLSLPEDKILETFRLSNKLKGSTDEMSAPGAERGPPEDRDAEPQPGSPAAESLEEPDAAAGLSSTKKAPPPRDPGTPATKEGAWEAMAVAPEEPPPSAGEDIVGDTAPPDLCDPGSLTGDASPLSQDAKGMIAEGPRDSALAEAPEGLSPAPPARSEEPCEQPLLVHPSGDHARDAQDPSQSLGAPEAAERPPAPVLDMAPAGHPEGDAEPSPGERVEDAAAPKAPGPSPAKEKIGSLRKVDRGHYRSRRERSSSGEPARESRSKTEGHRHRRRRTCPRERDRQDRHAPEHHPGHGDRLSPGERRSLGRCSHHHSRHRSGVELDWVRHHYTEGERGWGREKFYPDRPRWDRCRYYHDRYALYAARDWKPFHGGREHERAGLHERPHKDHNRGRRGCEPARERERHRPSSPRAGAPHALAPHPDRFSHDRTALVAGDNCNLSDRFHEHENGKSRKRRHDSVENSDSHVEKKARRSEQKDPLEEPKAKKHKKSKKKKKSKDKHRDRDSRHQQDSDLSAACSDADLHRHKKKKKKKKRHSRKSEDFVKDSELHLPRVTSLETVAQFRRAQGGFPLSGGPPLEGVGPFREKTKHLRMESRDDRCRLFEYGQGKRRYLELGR
In short: (§1)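 HEK293T lysate (495 µg per sample, in Tris/CHAPS/IGEPAL buffer with protease inhibitors) was exposed in triplicate for 3 h to fragment at 200 µM or to vehicle, then to Biotin-Ahx-Ub-VS at 0.5 µM final for 1 h. Labelled DUBs were enriched on NeutrAvidin, digested with LysC and trypsin, and analysed by diaPASEF LC-MS/MS. Spectronaut label-free quantities were normalised to the global median, and values are average log2 ratios of fragment over vehicle from an unpaired t-test. Only proteins with ≥2 unique peptides were used.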

USP46 = USP46 (UniProt P62068)
In short: as §1

USP47 = molecular target: T2, USP47 (UniProt Q96K76)
T2 sequence (whole entry): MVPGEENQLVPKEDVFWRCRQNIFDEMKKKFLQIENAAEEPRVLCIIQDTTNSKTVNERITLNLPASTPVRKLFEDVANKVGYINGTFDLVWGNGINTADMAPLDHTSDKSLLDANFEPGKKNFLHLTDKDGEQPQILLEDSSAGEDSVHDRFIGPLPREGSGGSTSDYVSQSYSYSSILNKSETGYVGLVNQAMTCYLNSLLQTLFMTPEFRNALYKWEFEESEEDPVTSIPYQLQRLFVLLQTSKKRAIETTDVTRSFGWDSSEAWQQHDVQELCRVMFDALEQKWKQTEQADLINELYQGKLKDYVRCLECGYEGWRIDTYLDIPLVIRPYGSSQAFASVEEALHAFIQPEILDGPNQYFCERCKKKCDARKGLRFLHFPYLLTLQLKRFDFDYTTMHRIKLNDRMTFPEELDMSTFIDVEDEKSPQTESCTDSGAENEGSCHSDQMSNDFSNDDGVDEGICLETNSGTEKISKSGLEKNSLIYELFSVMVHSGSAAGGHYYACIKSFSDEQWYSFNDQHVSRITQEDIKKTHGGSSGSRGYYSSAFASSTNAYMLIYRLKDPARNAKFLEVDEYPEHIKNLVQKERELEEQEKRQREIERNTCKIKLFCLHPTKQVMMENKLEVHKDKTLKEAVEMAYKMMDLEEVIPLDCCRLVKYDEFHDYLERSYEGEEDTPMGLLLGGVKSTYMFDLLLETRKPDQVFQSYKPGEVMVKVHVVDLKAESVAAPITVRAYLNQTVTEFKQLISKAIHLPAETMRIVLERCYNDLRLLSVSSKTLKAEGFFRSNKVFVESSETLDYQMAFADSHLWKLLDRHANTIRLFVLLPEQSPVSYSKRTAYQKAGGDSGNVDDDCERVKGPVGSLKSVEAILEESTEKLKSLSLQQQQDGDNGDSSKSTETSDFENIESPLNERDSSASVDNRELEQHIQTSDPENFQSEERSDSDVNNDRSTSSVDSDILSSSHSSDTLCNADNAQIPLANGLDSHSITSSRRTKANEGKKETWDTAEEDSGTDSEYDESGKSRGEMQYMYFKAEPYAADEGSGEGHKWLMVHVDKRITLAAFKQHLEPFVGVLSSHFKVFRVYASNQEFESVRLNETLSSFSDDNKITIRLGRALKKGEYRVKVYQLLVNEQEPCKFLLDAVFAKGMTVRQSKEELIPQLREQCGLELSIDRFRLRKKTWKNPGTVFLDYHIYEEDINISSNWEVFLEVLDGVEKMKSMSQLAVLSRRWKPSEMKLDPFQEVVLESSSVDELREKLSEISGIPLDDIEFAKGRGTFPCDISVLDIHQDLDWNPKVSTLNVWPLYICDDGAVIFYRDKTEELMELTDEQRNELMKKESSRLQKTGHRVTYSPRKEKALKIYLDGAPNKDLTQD
In short: as §1

USP48 = molecular target: T3, USP48 (UniProt Q86UV5)
T3 sequence (whole entry): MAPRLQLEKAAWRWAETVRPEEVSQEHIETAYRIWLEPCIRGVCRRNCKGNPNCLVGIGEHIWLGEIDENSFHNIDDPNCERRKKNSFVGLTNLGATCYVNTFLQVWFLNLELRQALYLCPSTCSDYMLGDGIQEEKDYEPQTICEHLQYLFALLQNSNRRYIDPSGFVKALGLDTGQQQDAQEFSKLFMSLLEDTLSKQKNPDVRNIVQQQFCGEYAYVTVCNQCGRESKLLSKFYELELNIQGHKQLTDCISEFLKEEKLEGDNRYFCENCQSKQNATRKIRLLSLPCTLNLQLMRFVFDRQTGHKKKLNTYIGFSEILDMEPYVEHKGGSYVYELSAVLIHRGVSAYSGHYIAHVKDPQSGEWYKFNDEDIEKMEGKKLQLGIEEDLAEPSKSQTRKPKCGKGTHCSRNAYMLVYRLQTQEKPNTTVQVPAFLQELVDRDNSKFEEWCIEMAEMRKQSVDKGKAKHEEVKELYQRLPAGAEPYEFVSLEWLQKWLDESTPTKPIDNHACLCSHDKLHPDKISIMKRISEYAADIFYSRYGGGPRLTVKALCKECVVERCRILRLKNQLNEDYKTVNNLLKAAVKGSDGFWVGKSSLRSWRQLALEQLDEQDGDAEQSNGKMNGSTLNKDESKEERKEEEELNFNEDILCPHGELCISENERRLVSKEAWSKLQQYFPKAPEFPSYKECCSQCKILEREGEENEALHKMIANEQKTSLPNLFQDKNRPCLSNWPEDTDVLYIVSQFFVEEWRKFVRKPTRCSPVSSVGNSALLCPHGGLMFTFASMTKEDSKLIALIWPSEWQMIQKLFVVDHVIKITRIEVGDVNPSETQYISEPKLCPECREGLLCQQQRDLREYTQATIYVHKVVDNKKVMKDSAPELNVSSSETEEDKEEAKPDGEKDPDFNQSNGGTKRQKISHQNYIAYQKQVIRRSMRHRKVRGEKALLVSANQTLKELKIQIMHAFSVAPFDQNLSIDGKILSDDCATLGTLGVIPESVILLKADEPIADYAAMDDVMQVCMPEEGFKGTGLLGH
In short: as §1

USP5 = molecular target: T4, USP5 (UniProt P45974)
T4 sequence (whole entry): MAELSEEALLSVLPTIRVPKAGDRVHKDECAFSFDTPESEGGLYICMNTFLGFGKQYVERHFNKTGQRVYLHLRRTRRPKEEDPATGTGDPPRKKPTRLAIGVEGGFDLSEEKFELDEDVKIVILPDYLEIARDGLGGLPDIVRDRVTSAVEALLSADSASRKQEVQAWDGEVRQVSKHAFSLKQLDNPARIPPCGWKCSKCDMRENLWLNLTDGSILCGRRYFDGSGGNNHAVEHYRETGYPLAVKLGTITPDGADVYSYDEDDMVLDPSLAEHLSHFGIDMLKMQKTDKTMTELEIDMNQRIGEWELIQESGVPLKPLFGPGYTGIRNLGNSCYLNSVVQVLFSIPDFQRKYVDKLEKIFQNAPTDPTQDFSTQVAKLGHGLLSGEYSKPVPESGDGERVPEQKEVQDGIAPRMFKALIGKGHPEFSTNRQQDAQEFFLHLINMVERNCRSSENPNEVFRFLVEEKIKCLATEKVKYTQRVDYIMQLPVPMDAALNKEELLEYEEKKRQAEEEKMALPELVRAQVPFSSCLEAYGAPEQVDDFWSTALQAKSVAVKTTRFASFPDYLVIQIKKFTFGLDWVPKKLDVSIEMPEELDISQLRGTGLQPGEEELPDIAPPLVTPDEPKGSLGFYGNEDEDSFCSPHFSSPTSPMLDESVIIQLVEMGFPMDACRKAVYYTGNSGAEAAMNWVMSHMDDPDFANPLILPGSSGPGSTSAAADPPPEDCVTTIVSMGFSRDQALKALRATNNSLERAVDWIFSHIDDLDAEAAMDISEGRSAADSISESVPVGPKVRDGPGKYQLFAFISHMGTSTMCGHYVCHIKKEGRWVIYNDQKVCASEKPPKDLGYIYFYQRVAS
In short: as §1

USP54 = USP54 (UniProt Q70EL1)
In short: as §1

USP7 = USP7 (UniProt Q93009)
In short: as §1

USP8 = molecular target: T5, USP8 (UniProt P40818)
T5 sequence (whole entry): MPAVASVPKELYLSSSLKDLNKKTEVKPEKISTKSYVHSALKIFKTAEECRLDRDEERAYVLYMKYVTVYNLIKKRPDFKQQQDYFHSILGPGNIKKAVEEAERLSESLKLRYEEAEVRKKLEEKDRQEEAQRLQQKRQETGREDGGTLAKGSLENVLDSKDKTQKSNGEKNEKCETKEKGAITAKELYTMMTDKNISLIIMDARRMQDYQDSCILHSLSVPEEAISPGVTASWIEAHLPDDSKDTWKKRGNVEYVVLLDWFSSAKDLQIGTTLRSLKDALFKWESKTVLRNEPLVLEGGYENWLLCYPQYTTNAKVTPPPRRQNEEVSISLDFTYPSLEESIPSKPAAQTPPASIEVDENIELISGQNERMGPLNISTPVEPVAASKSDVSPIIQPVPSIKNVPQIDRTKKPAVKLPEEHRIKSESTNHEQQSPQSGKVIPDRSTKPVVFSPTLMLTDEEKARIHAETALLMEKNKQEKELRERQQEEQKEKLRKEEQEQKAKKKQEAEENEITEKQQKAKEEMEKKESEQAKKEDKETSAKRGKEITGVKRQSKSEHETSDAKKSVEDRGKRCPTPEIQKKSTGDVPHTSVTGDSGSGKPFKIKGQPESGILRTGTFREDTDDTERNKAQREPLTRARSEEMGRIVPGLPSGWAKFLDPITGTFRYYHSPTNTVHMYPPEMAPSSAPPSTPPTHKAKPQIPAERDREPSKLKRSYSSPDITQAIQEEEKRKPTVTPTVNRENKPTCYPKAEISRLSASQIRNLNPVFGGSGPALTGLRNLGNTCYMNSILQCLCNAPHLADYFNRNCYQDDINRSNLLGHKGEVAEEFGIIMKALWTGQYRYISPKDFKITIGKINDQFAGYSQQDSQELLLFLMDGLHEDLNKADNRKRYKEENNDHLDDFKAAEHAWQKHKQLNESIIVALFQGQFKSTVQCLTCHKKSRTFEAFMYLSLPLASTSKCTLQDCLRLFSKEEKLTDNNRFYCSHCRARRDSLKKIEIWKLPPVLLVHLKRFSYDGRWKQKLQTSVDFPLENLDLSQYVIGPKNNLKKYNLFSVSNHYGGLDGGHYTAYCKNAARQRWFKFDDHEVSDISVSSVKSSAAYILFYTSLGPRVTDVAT
In short: as §1

Measured: log2 ratio of Biotin-Ahx-Ub-VS probe labelling

USP7, sequence (Q93009 whole entry, looked up): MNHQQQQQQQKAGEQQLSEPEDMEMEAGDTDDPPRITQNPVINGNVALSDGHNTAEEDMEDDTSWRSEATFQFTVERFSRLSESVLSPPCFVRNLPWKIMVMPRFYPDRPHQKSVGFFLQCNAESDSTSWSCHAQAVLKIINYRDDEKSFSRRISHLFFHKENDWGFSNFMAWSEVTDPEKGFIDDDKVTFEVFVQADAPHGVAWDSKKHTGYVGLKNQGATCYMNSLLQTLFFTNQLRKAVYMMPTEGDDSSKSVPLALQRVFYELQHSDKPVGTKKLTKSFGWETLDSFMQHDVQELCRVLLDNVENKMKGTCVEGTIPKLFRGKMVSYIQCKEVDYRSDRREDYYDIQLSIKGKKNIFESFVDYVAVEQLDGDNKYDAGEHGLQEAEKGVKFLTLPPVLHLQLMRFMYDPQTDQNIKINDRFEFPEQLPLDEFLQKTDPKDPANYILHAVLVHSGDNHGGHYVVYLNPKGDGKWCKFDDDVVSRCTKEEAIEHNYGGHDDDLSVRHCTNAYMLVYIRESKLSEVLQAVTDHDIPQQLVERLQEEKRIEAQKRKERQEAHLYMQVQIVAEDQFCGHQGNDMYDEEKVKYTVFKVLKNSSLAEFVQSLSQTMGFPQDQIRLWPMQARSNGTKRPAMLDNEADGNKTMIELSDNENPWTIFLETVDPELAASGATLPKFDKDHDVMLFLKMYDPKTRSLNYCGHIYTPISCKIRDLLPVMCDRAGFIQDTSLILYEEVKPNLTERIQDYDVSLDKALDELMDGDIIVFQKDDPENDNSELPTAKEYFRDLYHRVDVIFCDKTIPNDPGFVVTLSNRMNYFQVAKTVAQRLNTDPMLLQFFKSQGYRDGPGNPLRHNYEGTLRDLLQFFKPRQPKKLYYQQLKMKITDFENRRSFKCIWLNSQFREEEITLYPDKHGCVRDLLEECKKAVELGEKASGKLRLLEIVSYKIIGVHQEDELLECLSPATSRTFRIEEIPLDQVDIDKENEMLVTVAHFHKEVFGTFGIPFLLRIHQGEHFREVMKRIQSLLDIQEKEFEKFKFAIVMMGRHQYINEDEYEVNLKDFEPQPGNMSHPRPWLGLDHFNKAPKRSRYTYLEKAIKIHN
USP54, sequence (Q70EL1 whole entry): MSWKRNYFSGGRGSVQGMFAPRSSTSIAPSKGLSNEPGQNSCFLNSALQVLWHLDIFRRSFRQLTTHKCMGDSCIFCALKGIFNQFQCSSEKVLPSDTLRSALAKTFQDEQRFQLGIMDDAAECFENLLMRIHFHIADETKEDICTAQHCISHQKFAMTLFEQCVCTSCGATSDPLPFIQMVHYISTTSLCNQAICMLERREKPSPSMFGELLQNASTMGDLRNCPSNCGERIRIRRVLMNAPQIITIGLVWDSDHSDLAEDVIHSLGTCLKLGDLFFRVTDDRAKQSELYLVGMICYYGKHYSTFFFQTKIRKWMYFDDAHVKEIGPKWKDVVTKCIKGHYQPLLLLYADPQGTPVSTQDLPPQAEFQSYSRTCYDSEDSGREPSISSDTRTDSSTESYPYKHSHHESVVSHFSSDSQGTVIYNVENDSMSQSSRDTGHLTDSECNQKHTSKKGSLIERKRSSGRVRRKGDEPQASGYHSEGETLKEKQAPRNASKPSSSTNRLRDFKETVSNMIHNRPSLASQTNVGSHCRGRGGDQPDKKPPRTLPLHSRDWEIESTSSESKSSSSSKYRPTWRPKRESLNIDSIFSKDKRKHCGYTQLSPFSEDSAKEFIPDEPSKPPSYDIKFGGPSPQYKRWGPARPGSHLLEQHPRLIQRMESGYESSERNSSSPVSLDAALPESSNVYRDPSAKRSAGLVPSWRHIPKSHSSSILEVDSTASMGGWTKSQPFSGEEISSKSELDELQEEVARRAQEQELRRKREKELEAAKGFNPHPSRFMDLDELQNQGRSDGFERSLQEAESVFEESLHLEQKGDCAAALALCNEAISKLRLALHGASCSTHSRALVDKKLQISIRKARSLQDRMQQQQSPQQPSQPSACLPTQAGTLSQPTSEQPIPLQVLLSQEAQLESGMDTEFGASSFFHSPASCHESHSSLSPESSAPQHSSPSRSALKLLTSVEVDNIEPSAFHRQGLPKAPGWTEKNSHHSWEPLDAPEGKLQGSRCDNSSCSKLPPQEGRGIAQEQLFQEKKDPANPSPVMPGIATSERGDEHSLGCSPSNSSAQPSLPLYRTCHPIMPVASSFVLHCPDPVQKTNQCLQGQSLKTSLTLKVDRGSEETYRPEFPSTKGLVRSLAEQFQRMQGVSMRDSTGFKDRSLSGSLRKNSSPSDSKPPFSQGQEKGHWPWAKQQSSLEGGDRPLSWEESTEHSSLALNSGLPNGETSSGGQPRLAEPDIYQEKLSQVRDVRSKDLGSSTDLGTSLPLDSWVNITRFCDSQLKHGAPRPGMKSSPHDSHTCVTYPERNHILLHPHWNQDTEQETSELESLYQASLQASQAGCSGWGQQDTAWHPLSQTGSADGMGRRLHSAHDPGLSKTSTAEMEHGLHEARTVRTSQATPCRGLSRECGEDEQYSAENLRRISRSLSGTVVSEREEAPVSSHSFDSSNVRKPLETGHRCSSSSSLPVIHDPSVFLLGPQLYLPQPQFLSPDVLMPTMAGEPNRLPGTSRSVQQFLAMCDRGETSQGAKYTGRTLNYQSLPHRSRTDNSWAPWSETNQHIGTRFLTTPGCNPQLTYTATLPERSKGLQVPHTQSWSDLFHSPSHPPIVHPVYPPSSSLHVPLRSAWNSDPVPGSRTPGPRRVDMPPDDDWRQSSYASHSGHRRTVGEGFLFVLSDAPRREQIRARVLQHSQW
USP46, sequence (P62068 whole entry): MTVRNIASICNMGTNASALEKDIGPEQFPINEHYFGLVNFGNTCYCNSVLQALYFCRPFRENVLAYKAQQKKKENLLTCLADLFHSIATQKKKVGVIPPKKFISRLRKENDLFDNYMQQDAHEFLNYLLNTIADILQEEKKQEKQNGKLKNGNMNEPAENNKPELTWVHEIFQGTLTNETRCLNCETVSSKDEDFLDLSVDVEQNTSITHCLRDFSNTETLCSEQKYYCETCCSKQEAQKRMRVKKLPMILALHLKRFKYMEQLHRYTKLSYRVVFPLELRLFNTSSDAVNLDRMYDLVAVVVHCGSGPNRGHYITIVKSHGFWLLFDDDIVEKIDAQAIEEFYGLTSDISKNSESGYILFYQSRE

O=C(CCl)N(C1CCCC1)C1CCS(=O)(=O)C1 (stereo not drawn)
active: USP48 -1.18
inactive: USP42 0.228 | USP46 -0.0761 | USP47 -0.442 | USP5 0.124 | USP54 -0.384 | USP7 -0.798 | USP8 0.0542
